Test results reported in PubChem BioAssay (Tox21).
Results filed as inconclusive are left out. Activity calls are given as the source filed them. Unless noted, the call rests on the fitted dose curve; in most records, active means well fitted curve in the direction sought with a large enough effect in the repeat runs; inconclusive means weak or mixed curves; inactive means no such curve, though single readings can be large; an effect the other way counts as inactive or inconclusive.

Tests used:
[1] = qHTS assay to identify small molecule agonists of the sonic hedgehog signaling (Shh) pathway (AID 1259368; calls by dose curve;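 further: NIH/3T3-derived 3T3Gli1-Luc cells carrying a stable Gli1-driven firefly luciferase reporter; series mostly up to about 92 µM; nearly all actives have a fitted effect of over 15% in size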)
Outline: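 Luminescent signal was taken as a measure of Gli1-controlled luciferase expression in stably transfected NIH/3T3-derived cells that had been treated for 24 hr with compounds delivered in DMSO.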

[2] = qHTS assay to identify small molecule antagonists of the sonic hedgehog signaling (Shh) pathway (AID 1259369; calls by dose curve; further: nearly all actives have a fitted effect of over 45% in size)
Outline: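 Screening used 3T3Gli1-Luc cells at 2,000 per well, compounds delivered in DMSO, and conditioned medium as agonist stimulus; plates incubated 24hr at 37 C and 5% CO2 before a 30min luciferase step.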

[3] = target: Estrogen receptor beta (Homo sapiens) (UniProt Q92731); assay: qHTS assay to identify small molecule agonists of the estrogen receptor beta (ER-beta) signaling pathway (AID 1259377; active means well fitted activation curve with a large enough effect in the signal ratio in the repeat runs, not every such curve was filed as active; the % refers to the signal ratio)
Outline: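 Screening used GripTite ER-beta-UAS-bla cells held in 2% charcoal-stripped FBS medium. After overnight (16 hr) compound incubation at 37C, beta-lactamase activity was detected with a FRET substrate by fluorescence.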

[4] = target: Estrogen receptor beta (Homo sapiens) (UniProt Q92731); assay: qHTS assay to identify small molecule antagonists of the estrogen receptor beta (ER-beta) signaling pathway (AID 1259378; active means well fitted inhibition curve with a large enough effect in the signal ratio in the repeat runs, not every such curve was filed as active; the % refers to the signal ratio)
Outline: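 ER-beta-UAS-bla HEK293T (GripTite) cells in 2% charcoal-stripped FBS medium were preincubated 6 hr at 37C, dosed with compound, then stimulated with 1 nM E2 (final) for 16 hr; beta-lactamase reporter read by B/G FRET fluorescence after 2 hr substrate loading.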

[5] = qHTS assay to identify small molecule agonists of the androgen receptor (AR) signaling pathway in the presence of an antagonist - cell viability counter screen (AID 1259379);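 further: MDA-kb2 human breast cancer cells carrying an MMTV luciferase reporter; series mostly up to about 92 µM; nearly all actives have a fitted effect of over 25% in size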
Outline: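 In MDA-kb2 cells (human breast carcinoma, MMTV-luciferase), compounds at 15 concentrations plus 3.0uM nilutamide; 16 hr, 37C, 0% CO2; CellTiter-Fluor fluorescence read for viability.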

[6] = qHTS assay to identify small molecule agonists of the estrogen receptor beta (ER-beta) signaling pathway - cell viability counter screen (AID 1259380); further: nearly all actives have a fitted effect of over 30% in size
Outline: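 Viability of ER-beta-UAS-bla HEK293T cells was determined by CellTiter-Glo luminescence following 16 hr treatment with test compounds at 37C.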

[7] = qHTS assay to identify small molecule antagonists of the estrogen receptor beta (ER-beta) signaling pathway - cell viability counter screen (AID 1259382); further: series mostly up to about 92 µM; nearly all actives have a fitted effect of over 55% in size
Outline: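 Tox21 10K library tested in qHTS format on ER-beta-bla HEK293T cells stimulated with 1nM E2; 16 hr treatment at 37C. Same-well CellTiter-Glo luminescence served as the cell viability measure.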

[8] = target: Estrogen receptor (Homo sapiens) (UniProt P03372); assay: qHTS assay to identify small molecule agonists of the estrogen receptor alpha (ER-alpha) signaling pathway in the presence of an antagonist (AID 1259383; calls by dose curve; further: top concentration of the series differs between compounds; nearly all actives have a fitted effect of over 15% in size)
Outline: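 In VM7Luc4E2 cells, 4,000 per well, compounds at 15 concentrations were co-incubated 22hr at 37C with 10.0nM final ICI-182,780. Luminescence from the stably transfected 4×ERE-luciferase reporter was recorded 30min after ONE-Glo addition.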

[9] = qHTS assay to identify small molecule agonists of the estrogen receptor alpha (ER-alpha) signaling pathway in the presence of an antagonist - cell viability counter screen (AID 1259386);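 further: series mostly up to about 92 µM; cells exposed to compounds for 22 h at 37 °C before the viability read; nearly all actives have a fitted effect of over 30% in size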
Outline: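 Fluorescent CellTiter-Fluor viability signal from VM7Luc4E2 cells, with the reagent added during the final hour of a 22hr compound exposure at 37C in the presence of 10.0nM ICI-182,780.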

[10] = target: Progesterone receptor (Homo sapiens) (UniProt P06401); assay: qHTS assay to identify small molecule agonists of the progesterone receptor (PR) signaling pathway (AID 1346784; calls by dose curve; further: nearly all actives have a fitted effect of over 30% in size)
Outline: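 Seed PR-UAS-bla HEK 293T cells (2% charcoal-stripped FBS), incubate 6 hr at 37C; add compounds in DMSO, 16 hr at 37C; add LiveBLAzer B/G substrate, 2 hr RT; read fluorescence intensity.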

[11] = target: Progesterone receptor (Homo sapiens) (UniProt P06401); assay: qHTS assay to identify small molecule antagonists of the progesterone receptor (PR) signaling pathway (AID 1346795; active means well fitted inhibition curve with a large enough effect in the signal ratio in the repeat runs, not every such curve was filed as active; the % refers to the signal ratio)
Outline: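 Screening used a GripTite HEK293T line with PR-responsive UAS-beta-lactamase. Cells were challenged with compound in the presence of 1 nM R5020 final for 16 hr at 37C; B/G FRET substrate, 2 hr room temperature, fluorescence.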

[12] = qHTS assay to identify small molecule antagonists of the progesterone receptor (PR) signaling pathway - cell viability counter screen (AID 1346798); further: series mostly up to about 92 µM; nearly all actives have a fitted effect of over 50% in size
Outline: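 Measures cytotoxicity in parallel with the PR antagonist reporter read: HEK293T PR-UAS-bla cells get compound and R5020 for 16 hr, and remaining viable cells are quantified by CellTiter-Glo luminescence.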

[13] = qHTS assay to identify small molecule agonists of the progesterone receptor (PR) signaling pathway - cell viability counter screen (AID 1346799; calls by dose curve; further: nearly all actives have a fitted effect of over 45% in size)
Outline: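 Using the same plates as the PR reporter screen, HEK293T PR-UAS-bla cells received compounds for 16 hr at 37C and were then lysed with CellTiter-Glo; luminescence was read 30 min later at room temperature.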

[14] = qHTS assay to identify small molecule antagonists of the TGF-beta/Smad signaling pathway - cell viability counter screen (AID 1346824); further: nearly all actives have a fitted effect of over 50% in size
Outline: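 SBE-bla HEK 293T cells were plated overnight at 37 C, then given compounds in DMSO plus TGF-beta1 (added as 0.25 ng/mL solution) for 5 hr. After the bla read, CellTiter-Glo was added to the same wells and luminescence read after 30 min at room temperature.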

[15] = qHTS assay to identify small molecule agonists of the TGF-beta/Smad signaling pathway - cell viability counter screen (AID 1346829); further: top concentration of the series differs between compounds; nearly all actives have a fitted effect of over 45% in size
Outline: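 Compound-treated SBE-bla HEK 293T cells (5 hr, 37 C) were assessed for viability with CellTiter-Glo in parallel with the reporter read.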

[16] = qHTS assay to identify small molecule agonists of the TGF-beta/Smad signaling pathway (AID 1346859; active means well fitted activation curve with a large enough effect in the signal ratio in the repeat runs, not every such curve was filed as active; the % refers to the signal ratio; further: series mostly up to about 77 µM)
Outline: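 Beta-lactamase reporter activity downstream of Smad binding elements was measured in stably transfected HEK 293T cells; compounds were incubated for 5 hr, substrate for 2 hr at room temperature.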

[17] = target: Thyrotropin-releasing hormone receptor (Homo sapiens) (UniProt P34981); assay: qHTS assay to identify small molecule antagonists of the thyrotropin-releasing hormone receptor (TRHR) signaling pathway (AID 1346877; active means well fitted inhibition curve with a large enough effect in the repeat runs, not every such curve was filed as active; further: series mostly up to about 51 µM)
Outline: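 In this cell-based calcium flux format, HEK293 cells expressing TRHR received test compound for 5 min before the agonist TRH (1 nM final). Dye loading lasted 2 h at 37 °C.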

[18] = qHTS assay to identify small molecule agonists or antagonists of the thyroid stimulating hormone receptor (TSHR) signaling pathway - wild type cell line counter screen (AID 1259384; calls by dose curve)
Outline: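 Wild-type HEK293 cells were plated 18 h at 37 C/5% CO2, pin-dosed with compound plus Ro20-1724 medium, held 30 min at room temperature, then given cAMP-d2 and anti-cAMP-cryptate; fluorescence was read after 1 h. Fifteen concentrations, triplicate.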

[19] = target: Androgen receptor (Homo sapiens) (UniProt P10275); assay: qHTS assay to identify small molecule agonists of the androgen receptor (AR) signaling pathway in the presence of an antagonist (AID 1259381; calls by dose curve; further: nearly all actives have a fitted effect of over 15% in size)
Outline: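 Here, 15-concentration compound series were pin-transferred onto MDA-kb2 MMTV-luciferase cells already dosed with nilutamide (3.0uM final). After 16hr at 37C, ONE-Glo was added and luminescence read 30min later at room temperature.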

[20] = target: Thyrotropin receptor (Homo sapiens) (UniProt P16473); assay: qHTS assay to identify small molecule antagonists of the thyroid stimulating hormone receptor (TSHR) signaling pathway (AID 1259385; calls by dose curve; further: nearly all actives have a fitted effect of over 20% in size)
Outline: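 TSHR-HEK293 cells were plated and held 18 h at 37C/5% CO2, then given compound plus Ro20-1724 and stimulated with TSH at 1.5 ng/mL final. After 30 min at room temperature, cAMP was detected with cAMP-d2/anti-cAMP-cryptate (1 h) by fluorescence.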
On the % scale 0 is the no-effect control and ±100 the full control effect.

Sequence of Thyrotropin-releasing hormone receptor (Homo sapiens) (P34981 whole entry, looked up): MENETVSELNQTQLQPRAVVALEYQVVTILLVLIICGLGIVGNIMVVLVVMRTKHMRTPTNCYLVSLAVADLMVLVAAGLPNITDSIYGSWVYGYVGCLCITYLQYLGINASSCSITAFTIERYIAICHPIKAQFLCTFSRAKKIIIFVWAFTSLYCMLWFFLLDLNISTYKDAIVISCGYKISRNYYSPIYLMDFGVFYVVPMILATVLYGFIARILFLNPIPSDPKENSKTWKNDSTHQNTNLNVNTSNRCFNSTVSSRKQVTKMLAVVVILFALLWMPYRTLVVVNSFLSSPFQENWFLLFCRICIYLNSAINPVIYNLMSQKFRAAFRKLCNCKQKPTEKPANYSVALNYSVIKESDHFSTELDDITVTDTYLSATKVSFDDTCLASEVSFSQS
Sequence of Progesterone receptor (Homo sapiens) (P06401 whole entry, looked up): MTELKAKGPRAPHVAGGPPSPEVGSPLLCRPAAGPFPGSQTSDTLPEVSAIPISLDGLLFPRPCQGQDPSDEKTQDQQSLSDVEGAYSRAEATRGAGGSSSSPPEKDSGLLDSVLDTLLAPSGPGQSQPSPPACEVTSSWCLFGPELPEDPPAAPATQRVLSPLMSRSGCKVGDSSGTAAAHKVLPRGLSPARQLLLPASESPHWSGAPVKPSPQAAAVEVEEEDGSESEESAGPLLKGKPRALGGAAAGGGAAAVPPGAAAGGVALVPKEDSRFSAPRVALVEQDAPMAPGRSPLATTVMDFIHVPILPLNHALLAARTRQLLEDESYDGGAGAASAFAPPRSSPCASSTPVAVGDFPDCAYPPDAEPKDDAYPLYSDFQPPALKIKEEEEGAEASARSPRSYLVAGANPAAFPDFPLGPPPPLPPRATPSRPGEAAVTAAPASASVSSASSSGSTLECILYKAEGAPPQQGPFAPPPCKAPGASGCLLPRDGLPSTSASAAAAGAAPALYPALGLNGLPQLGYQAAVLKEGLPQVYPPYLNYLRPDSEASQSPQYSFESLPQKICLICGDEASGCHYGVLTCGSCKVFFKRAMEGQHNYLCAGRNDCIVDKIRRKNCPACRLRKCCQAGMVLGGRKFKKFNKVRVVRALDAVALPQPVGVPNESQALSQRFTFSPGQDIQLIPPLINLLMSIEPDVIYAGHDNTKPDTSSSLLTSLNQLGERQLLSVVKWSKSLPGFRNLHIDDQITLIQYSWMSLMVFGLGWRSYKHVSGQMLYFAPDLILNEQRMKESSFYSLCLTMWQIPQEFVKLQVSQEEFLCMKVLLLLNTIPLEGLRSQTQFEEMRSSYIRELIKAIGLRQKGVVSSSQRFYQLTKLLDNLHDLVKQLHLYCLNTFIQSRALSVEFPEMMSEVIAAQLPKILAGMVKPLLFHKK
Sequence of Thyrotropin receptor (Homo sapiens) (P16473 whole entry, looked up): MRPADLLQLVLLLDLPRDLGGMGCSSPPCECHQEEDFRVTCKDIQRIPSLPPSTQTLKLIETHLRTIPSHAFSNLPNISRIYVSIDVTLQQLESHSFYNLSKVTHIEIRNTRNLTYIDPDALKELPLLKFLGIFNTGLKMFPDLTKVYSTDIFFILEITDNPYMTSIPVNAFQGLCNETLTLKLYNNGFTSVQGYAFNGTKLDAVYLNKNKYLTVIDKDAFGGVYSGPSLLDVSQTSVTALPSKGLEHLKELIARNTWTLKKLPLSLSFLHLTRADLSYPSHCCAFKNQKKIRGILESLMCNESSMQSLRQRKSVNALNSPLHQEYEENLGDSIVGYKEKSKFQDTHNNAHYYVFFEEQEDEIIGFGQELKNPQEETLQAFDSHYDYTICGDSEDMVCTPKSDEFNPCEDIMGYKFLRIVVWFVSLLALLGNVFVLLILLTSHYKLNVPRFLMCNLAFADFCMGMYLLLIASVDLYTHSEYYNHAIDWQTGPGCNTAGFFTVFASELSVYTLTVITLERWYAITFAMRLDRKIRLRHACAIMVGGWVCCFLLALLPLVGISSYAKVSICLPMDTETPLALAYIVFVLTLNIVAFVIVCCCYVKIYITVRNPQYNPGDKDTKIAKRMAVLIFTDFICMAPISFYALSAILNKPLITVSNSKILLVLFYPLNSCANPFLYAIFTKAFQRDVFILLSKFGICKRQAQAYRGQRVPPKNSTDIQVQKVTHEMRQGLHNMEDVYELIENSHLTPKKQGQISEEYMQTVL
Sequence of Estrogen receptor (Homo sapiens) (P03372 whole entry, looked up): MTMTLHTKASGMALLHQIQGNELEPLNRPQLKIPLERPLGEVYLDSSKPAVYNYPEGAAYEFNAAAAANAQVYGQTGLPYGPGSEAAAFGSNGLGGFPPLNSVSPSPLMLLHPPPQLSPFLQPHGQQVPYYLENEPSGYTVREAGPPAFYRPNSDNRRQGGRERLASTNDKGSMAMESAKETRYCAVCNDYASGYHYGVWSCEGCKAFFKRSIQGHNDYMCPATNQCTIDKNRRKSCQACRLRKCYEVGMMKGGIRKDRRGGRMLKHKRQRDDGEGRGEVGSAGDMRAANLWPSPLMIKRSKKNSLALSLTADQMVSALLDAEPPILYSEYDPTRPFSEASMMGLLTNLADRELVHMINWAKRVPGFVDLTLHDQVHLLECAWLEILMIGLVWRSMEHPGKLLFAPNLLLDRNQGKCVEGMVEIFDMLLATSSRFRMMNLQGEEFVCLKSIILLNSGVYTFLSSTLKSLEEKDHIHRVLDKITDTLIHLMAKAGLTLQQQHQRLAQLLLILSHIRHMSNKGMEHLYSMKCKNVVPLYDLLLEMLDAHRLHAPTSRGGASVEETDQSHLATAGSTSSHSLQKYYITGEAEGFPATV
Sequence of Estrogen receptor beta (Homo sapiens) (Q92731 whole entry, looked up): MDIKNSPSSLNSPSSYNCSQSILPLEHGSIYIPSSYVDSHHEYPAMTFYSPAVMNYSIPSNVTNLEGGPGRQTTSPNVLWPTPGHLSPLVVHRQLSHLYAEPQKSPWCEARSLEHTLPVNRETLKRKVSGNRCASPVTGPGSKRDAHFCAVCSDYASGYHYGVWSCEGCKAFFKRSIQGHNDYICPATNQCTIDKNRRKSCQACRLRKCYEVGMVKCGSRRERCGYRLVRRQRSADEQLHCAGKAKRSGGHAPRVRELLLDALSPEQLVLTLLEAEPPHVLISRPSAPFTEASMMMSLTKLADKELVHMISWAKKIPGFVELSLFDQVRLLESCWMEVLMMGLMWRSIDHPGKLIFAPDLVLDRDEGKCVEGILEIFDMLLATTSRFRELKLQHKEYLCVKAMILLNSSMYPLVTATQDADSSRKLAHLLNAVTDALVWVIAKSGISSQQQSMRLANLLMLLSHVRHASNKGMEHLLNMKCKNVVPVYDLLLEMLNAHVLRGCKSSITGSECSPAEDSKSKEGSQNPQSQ
Sequence of Androgen receptor (Homo sapiens) (P10275 whole entry, looked up): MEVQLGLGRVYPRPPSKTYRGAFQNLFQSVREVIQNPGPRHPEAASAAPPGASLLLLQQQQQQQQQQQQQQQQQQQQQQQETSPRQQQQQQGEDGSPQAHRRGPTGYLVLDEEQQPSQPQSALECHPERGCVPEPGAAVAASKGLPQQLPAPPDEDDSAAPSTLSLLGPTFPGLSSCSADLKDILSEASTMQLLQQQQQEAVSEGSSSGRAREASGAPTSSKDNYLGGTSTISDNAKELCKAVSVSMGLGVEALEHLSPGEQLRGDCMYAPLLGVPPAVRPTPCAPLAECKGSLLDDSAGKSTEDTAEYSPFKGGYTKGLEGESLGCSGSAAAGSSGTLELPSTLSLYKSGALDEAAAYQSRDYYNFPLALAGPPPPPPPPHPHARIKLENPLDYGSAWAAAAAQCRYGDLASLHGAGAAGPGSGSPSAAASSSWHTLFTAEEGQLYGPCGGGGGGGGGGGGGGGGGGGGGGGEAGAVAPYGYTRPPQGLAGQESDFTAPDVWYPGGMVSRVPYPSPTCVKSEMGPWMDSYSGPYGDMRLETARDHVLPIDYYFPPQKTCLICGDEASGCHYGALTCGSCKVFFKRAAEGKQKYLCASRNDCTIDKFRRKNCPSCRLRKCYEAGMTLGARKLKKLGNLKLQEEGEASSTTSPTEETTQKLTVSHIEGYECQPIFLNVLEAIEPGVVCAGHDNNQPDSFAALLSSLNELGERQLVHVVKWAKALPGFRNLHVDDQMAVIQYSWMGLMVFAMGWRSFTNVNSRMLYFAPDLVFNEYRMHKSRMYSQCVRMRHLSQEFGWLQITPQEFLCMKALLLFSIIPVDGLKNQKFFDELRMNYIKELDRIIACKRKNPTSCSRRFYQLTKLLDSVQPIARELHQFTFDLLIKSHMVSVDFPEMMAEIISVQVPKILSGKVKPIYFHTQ

O=c1oc2c(O)c(O)cc3c(=O)oc4c(O)c(O)cc1c4c23
inactive: activity change [1] -1.7% [at 18.9 µM, stronger effect = higher value] | activity change, negative = inhibition [2] 14.9% [at 19 µM] | activation [3] 0.261% [at 19 µM] | activity, negative = inhibition [4] -0.396% [at 19 µM] | activity change, negative = cytotoxicity [5] -4.09% [at 19 µM] | activity change, negative = cytotoxicity [6] 7.11% [at 19 µM] | activity change, negative = cytotoxicity [7] -1.21% [at 19 µM] | activation [8] -0.711% [at 19 µM] | activity change, negative = cytotoxicity [9] -2.74% [at 19 µM] | activation [10] -0.0631% [at 19 µM] | activity change, negative = inhibition [11] 7.58% [at 18.9 µM] | Potency [12] | activity change, negative = cytotoxicity [13] -1.25% [at 19 µM] | viability change, negative = cytotoxic [14] -7.88% [at 15.8 µM] | activity change, negative = cytotoxicity [15] 10.9% [at 15.8 µM] | activation [16] 5.13% [at 15.8 µM] | activity, negative = inhibition [17] 1.88% [at 10.5 µM]

CCCCC(CC)COC(=O)COc1cc(Cl)c(Cl)cc1Cl (centres undefined)
inactive: Potency [1] | Potency [2] | outcome [3] | Potency [4] | Potency [5] | Potency [6] | outcome [7] | Potency [8] | outcome [18] | Potency [9] | Potency [10] | Potency [11] | Potency [12] | Potency [13] | outcome [14] | outcome [15] | outcome [16] | outcome [17]

CCCC(CCC)(C(=O)OCC)C(=O)OCC
inactive: Potency [1] | Potency [2] | outcome [3] | Potency [4] | Potency [5] | Potency [6] | Potency [19] | outcome [7] | Potency [8] | outcome [18] | Potency [20] | Potency [9] | Potency [10] | Potency [11] | Potency [12] | Potency [13] | outcome [15] | outcome [16] | outcome [17]

CCOc1ccc(NC(N)=O)cc1
inactive: Potency [1] | Potency [2] | outcome [3] | Potency [4] | Potency [5] | Potency [6] | outcome [7] | Potency [8] | outcome [18] | Potency [20] | Potency [9] | Potency [10] | Potency [11] | Potency [12] | Potency [13] | outcome [14] | outcome [15] | outcome [16] | outcome [17]

CCCCCCCCOC(=O)CCCCCCCCC(=O)OCCCCCCCC
inactive: Potency [1] | Potency [2] | outcome [3] | Potency [4] | Potency [5] | Potency [6] | outcome [7] | Potency [8] | Potency [9] | Potency [10] | Potency [11] | Potency [12] | Potency [13] | outcome [14] | outcome [15] | outcome [16] | outcome [17]

FC(F)(F)C(Cl)(Cl)Cl
inactive: Potency [1] | Potency [2] | outcome [3] | Potency [4] | Potency [5] | Potency [6] | outcome [7] | Potency [8] | outcome [18] | Potency [20] | Potency [9] | Potency [10] | Potency [11] | Potency [13] | outcome [14] | outcome [15] | outcome [16]

NC(=O)Cc1cccc(C(=O)c2ccccc2)c1N
inactive: Potency [1] | Potency [2] | outcome [3] | Potency [4] | Potency [5] | Potency [6] | outcome [7] | Potency [9] | Potency [10] | Potency [11] | Potency [12] | outcome [14] | outcome [15] | outcome [16]

Cc1cc(NS(=O)(=O)c2ccc(N)cc2)nc(C)n1
inactive: Potency [1] | Potency [2] | outcome [3] | Potency [4] | Potency [5] | outcome [7] | Potency [8] | outcome [18] | Potency [20] | Potency [9] | Potency [10] | Potency [11] | Potency [12] | Potency [13] | outcome [14] | outcome [15] | outcome [16] | outcome [17]
